# Source: PubChem BioAssay (The Scripps Research Institute Molecular Screening Center)
# TEAD-YAP block: TEAD-YAP interaction inhibition, primary screen, TEAD-YAP interaction inhibitor project, luminescence, HEK-TIYL cells | TEAD-Gal4/YAP UAS-luciferase luminescence | inhibition, % at 9.12 µM | 640,000 tested, 1.4% active | AID 1259422, 2018; in the data active means inhibition above about 32%
# MITF primary: MITF inhibitors, primary screen, biochemical, AlphaScreen, human. Microphthalmia-associated transcription factor (Homo sapiens), O75030. AlphaScreen MITF homodimerization, bead proximity signal. inhibition, % at 2.6 µM. 650,000 tested, 0.91% active. AID 1259374, 2018; in the data active means inhibition above about 50%
# Target sequence (O75030 whole entry, looked up): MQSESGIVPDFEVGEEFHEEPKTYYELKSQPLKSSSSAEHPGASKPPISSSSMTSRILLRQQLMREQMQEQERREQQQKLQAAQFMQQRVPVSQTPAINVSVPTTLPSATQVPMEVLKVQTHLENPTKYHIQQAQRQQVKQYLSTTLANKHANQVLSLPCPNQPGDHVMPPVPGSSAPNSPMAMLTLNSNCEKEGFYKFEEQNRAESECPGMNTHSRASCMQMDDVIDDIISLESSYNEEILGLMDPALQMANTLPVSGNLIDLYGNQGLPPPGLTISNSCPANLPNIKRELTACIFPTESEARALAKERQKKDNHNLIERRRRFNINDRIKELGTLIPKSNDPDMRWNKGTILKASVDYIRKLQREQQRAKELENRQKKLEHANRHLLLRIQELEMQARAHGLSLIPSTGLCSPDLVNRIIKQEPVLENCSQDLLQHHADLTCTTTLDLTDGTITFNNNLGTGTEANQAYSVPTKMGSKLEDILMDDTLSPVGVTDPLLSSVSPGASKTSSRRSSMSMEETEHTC
# FBW7 activator: FBW7 E3 ligase activators, primary screen, biochemical, AlphaScreen, human. F-box/WD repeat-containing protein 7 (Homo sapiens), Q969H0. AlphaScreen FBW7–phospho-cyclin E peptide binding, activator screen. normalized activity (activation), % at 26.1 µM. 650,000 tested, 0.13% active; in the data active means normalized activity above about 1.9%;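 further: purified mutant Fbw7 with reduced substrate affinity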
# GPR151 ag: activators of human GPR151, primary screen, cell-based, PathHunter beta-arrestin, luminescence; G-protein coupled receptor 151 (Homo sapiens), Q8TDV0; PathHunter beta-arrestin GPR151 cells; activation, % at 11.2 µM; 650,000 tested, 1% active; in the data active means activation above about 4.9%
# MITF confirm: MITF inhibitors, retest of hits, confirmation, biochemical, AlphaScreen, triplicate. shares compounds with MITF primary. AID 1259372, 2018. 4,700 tested, 16% active. inhibition, % at 2.6 µM. AlphaScreen MITF homodimerization, biotin/His-MITF beads;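 active means inhibition above a cutoff derived from the DMSO control wells, cut at about 28% in these data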;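 further: inhibitors lower the bead chemiluminescence by keeping MITF from dimerizing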
# AS interf DR: AlphaScreen optical interference compounds, dose response, counter-screen, biochemical, HTS; AlphaScreen optical interference counterscreen, cell-free; 480 tested, 6% active; AID 1259373, 2018; shares compounds with MITF primary; IC50, µM; call rule not given here
# AS interf ctr: AlphaScreen optical interference compounds, counter-screen for MITF inhibitor project, biochemical, triplicate; shares compounds with MITF primary; LysRS AlphaScreen counterscreen, signal interference; inhibition, % at 2.6 µM; 4,700 tested, 7.6% active;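 active means inhibition above a cutoff derived from the DMSO control wells, cut at about 30% in these data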
# Numbers stand for hits; – = inactive; · = not tested or not shown. Only some compounds are listed: those with a hit (about 3.5% of all), similar ones and a draw of the others.
SMILES,TEAD-YAP block,MITF primary,FBW7 activator,GPR151 ag,MITF confirm,AS interf ctr,others
C=CCN(CC=C)C(=O)C1CCN(Cc2cc(Br)c(O)c(OC)c2)CC1,–,69,–,–,–,–,
CC(C)OCCCNC(=O)C1CC(Cc2ccc(F)cc2)=NO1 (stereo not drawn),–,53,–,–,–,–,
CCOc1ccccc1CN(CCc1ccc2c(c1)OCO2)Cc1cc(OC)c(OC)cc1OC,–,–,–,–,·,·,
CCOc1ccc(C(=O)Nc2ccc(Cl)c(NC(=O)c3ccccc3)c2)cc1Br,–,–,–,–,·,·,
CCOC(=O)c1c(NC(=O)c2cc(-c3ccc(Cl)s3)nc3ccccc23)sc2c1CCC(CC)C2 (stereo not drawn),–,–,–,–,·,·,
COc1cccc(C(=O)N2CCN(Cc3cccc(Br)c3)CC2)c1,–,54,–,–,–,–,
O=C(c1ccccc1Cl)N1CCN(c2ccc([N+](=O)[O-])cc2)CC1,–,97,–,–,–,–,
O=C(CSc1nc2ccccc2c(=O)n1NC(=O)c1ccc(F)cc1)NC1CCCCC1,–,–,–,–,·,·,
CCCN1CCC(NCc2ccccc2C(F)(F)F)CC1,–,55,–,–,–,–,
CNC(=O)C(=O)NCC1OCCN1S(=O)(=O)c1ccc(Br)cc1 (stereo not drawn),–,–,–,–,·,·,
C=CCc1cccc(/C=N/NC(=O)c2cccnc2)c1O,–,–,–,–,·,·,
CCn1c(=O)[nH]c2c(C(N)=O)nc(-c3ccc(C)s3)nc21,–,–,–,–,·,·,
COc1ccc(S(=O)(=O)N2CCCCC2C(=O)O)cc1 (stereo not drawn),–,68,–,–,–,–,
CN(CCc1ccccn1)Cc1cccc(F)c1,–,73,–,–,–,–,
O=c1nc2n(c3ccc([N+](=O)[O-])cc13)CCCC/C2=C\O,–,–,–,–,·,·,
Clc1ccc(SCCOCCN2CCNCC2)cc1,–,59,–,–,–,–,
O=C(Nc1ccccc1)c1cccc(Br)c1,–,–,–,–,·,·,
Cc1cc(-c2nnc(CCC(=O)NCC3OCCc4ccccc43)o2)c(C)o1 (stereo not drawn),–,–,–,–,·,·,
O=C(CN1CCCC1)Nc1c2c(nc3c1CCC3)CCC2,–,76,–,–,–,–,
COc1ccc(/C=C/C(=O)C(C)(C)O)cc1,–,58,–,–,–,–,
Cc1ccccc1Nc1sc(C(=O)c2ccc(Cl)cc2)c(N)c1C(=O)NCc1ccc(Cl)cc1,–,–,–,–,·,·,
O=C(c1ccc(-c2ccccc2)cc1)N1CCN(Cc2ccncc2)CC1,–,–,–,–,·,·,
Cc1cc(C(=O)CCl)c(C)n1Cc1cccs1,–,–,–,–,·,·,
Cc1nc2ccccc2c(=O)n1Nc1ccc([N+](=O)[O-])cc1[N+](=O)[O-],–,–,–,–,·,·,
Cc1c(C#N)c2nc3c(c(-c4ccccc4)c2n1-c1ccccc1)C(=O)CC(C)(C)C3,–,–,–,–,·,·,
SMILES,TEAD-YAP block,MITF primary,FBW7 activator,GPR151 ag,MITF confirm,AS interf ctr,others
Cc1cc(C(C)(C)C)ccc1OCCOCCN(C)C,–,72,–,–,–,–,
Nc1ccccc1NS(=O)(=O)c1ccccc1,–,–,–,–,·,·,
CNc1nc(-c2ccccn2)nnc1-c1ccccc1,–,108,–,–,107,98,
Cc1cc(C)c(OCCOCCNCCN)c(C)c1,–,70.5,–,–,–,–,
CS(=O)(=O)N1CCN(C2CCCC2)CC1,–,–,–,–,·,·,
CC(NCc1cccnc1)C(=O)Nc1ccccc1 (stereo not drawn),–,75.1,–,–,–,–,
Cc1nn(C)cc1CNC(=O)c1cn(C2CCCCC2)cc(C(=O)NCC(C)C)c1=O,–,–,–,–,·,·,
CCOc1ccc(CN2CCC(C(=O)NCc3ccco3)CC2)cc1,–,83,–,–,–,–,
c1ccc(CN2CCN(CCOCCOc3ccccc3)CC2)cc1,–,82.6,–,–,–,–,
O=C(c1cccnc1)N1CCN(Cc2ccccc2F)CC1,–,55.8,–,–,–,–,
C=CCNC(=O)COC(=O)c1cc(-c2ccco2)nc2ccccc12,–,57,–,–,65,–,AS interf DR=–
COc1cccc(CN2CCN(Cc3ccccn3)CC2)c1,–,51,–,–,–,–,
CCOc1ccc(CN2CCN(C(=O)c3cccs3)CC2)cc1,–,60,–,–,–,–,
COCCNCCOc1cccc(Cl)c1Cl,–,72.1,–,–,–,–,
c1ccc(CNc2nc(Nc3ccccn3)nc3nc[nH]c23)cc1,–,–,–,–,·,·,
O=C(NCCN1CCOCC1)c1nn2c(c1Cl)NC(c1ccc(Br)cc1)CC2C(F)(F)F (stereo not drawn),–,–,–,–,·,·,
COc1cccc(OCC(=O)N2CCC3(CC2)OCc2cccc(OC)c2O3)c1,–,–,–,–,·,·,
CCN1CCN(CCC(=O)Nc2ccc3c(c2)OCCO3)CC1,–,104,–,–,–,–,
Cc1cc(Nc2ccc(C)c(F)c2)n2nnnc2n1,–,–,–,–,·,·,
CC1CN(CCOc2ccc(F)cc2)CC(C)O1 (stereo not drawn),–,53,–,–,–,–,
CN(CC1CCCCO1)C(=O)Cn1nnnc1CN1CCCCCC1 (stereo not drawn),–,51.5,–,–,–,–,
COc1ccc(CN2CCN(C3CCC(C)CC3)CC2)c(OC)c1 (stereo not drawn),–,69.0,–,–,–,–,
COc1ccccc1CN1CCN(Cc2ccccc2C(F)(F)F)CC1,–,69.5,–,–,–,–,
COc1cc(-c2nc(Nc3ccc(Cl)cc3)c3ccccc3n2)cc(OC)c1OC,–,–,–,–,·,·,
CCOc1ccc(C(=O)NC(=S)Nc2ccc(S(N)(=O)=O)cc2)cc1,–,53,–,–,–,–,
SMILES,TEAD-YAP block,MITF primary,FBW7 activator,GPR151 ag,MITF confirm,AS interf ctr,others
CN(CCc1ccccn1)Cc1ccc(C(=O)NCc2ccccc2Cl)c(=O)[nH]1,–,–,–,–,·,·,
O=C(Nc1ccc(N2CCOCC2)cc1)c1ccc2nc(Nc3ccccn3)sc2c1,–,70,–,–,79,–,AS interf DR=–
NCCCC[C@@H]1NC(=O)[C@H]2CN(C(=O)c3ccc4ccccc4c3)CCN2C1=O,–,–,–,–,·,·,
O=C(CNCCN1CCOCC1)Nc1sc2c(c1C(=O)c1ccccc1)CCCC2,–,74.5,–,–,–,–,
O=S(=O)(NC1CC1)c1ccc(S(=O)(=O)N2CCN(C3CCCC3)CC2)cc1,–,–,–,–,·,·,
CC(=O)N1CCN(C(=S)Nc2cc(C)ccc2C)CC1,–,–,–,–,·,·,
COc1cc(CN2CCN(Cc3c[nH]c4ccccc34)CC2)cc(OC)c1OC,–,55.7,–,–,–,–,
O=C(CNCCN1CCCCC1)Nc1ccc(N2CCCCCC2)cc1,–,91,–,–,–,34,
O=C1N[C@@H](Cc2ccc(O)cc2)C(=O)N2C[C@@H](NCc3ccccc3F)C[C@@H]12,–,–,–,–,·,·,
O=C1CCCN1CCn1cnc2c(Nc3ccc(N4CCOCC4)cc3)nc(Nc3ccc(N4CCOCC4)cc3)nc21,–,–,–,–,·,·,
Cc1cccc(NC(=O)CSCCO)c1C,–,–,–,–,·,·,
